Results from PubChem BioAssay AID1224921 (Broad Institute, 2016).
The whole screen tested about 1,400 compounds, of which about 350 (25%) were called active. Inconclusive results (about 2%) are left out. The list is a sample of the results. Results with a measured potency or affinity are listed apart. Values without a mark were called inactive. No rule for the calls is given here.

test: C. difficile growth inhibition, confirmation, 4-point retest (AID 1224921); details: Clostridioides difficile clinical isolate growth, OD600, 24 h, hits give low values; at 30 µM unless noted;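 also: plate controls were DMSO wells for no effect and levofloxacin 16 µg/mL wells for full effect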

| Structure (SMILES) | max activity |
| --- | --- |
| CNC[C@H]1Oc2cc(-c3ccccc3F)ccc2S(=O)(=O)N([C@H](C)CO)C[C@H]1C | 25.6% |
| C[C@@H]1CN([C@H](C)CO)C(=O)Cc2cc(NC(=O)C3CC3)ccc2O[C@@H]1CN(C)Cc1ccc(-c2ccccc2)cc1 | 43.1% [at 35 µM] |
| CC(C)C#Cc1ccc2c(c1)O[C@H](CN(C)Cc1ccncc1)[C@@H](C)CN([C@H](C)CO)S2(=O)=O | 51.9% |
| CO[C@H]1CN(C)C(=O)c2cc(NC(=O)Nc3ccccc3F)ccc2OC[C@@H](C)N(CC2CC2)C[C@@H]1C | -19.6% [at 1.95 µM] |
| CO[C@@H]1CN(C)C(=O)c2ccc(NC(C)=O)cc2OC[C@@H](C)N(Cc2cccc(F)c2)C[C@@H]1C | 16.8% |
| CCS(=O)(=O)Nc1ccc2c(c1)C(=O)N(C)C[C@@H](OC)[C@H](C)CN(CC1CCCC1)[C@H](C)CO2 | -10.9% [at 1.95 µM] |
| C[C@@H]1CN([C@H](C)CO)S(=O)(=O)c2ccc(C#CCC3CCCC3)cc2O[C@H]1CN(C)C(=O)CC1CC1 | 15.9% |
| COc1cccc(NC(=O)N[C@H]2CC[C@H](CC(=O)Nc3ccc(-c4ccccc4)cc3)O[C@H]2CO)c1 | 32.5% |
| COc1cccc(-c2ccc3c(c2)O[C@@H](CN(C)Cc2cccnc2)[C@H](C)CN([C@H](C)CO)S3(=O)=O)c1 | 34.9% |
| C[C@@H]1CN([C@H](C)CO)C(=O)c2cccc(NC(=O)c3nc4ccccc4s3)c2O[C@H]1CN(C)Cc1ccc2c(c1)OCO2 | 20.2% |
| O=C(C[C@H]1C[C@H]2c3cc(NC(=O)C4CCC4)ccc3O[C@H]2[C@H](CO)O1)NCCc1ccccc1 | -11.7% [at 1.95 µM] |
| CCC(=O)N1C[C@H](C)[C@H](OC)CN(C)C(=O)c2ccc(NC(=O)Nc3ccc(Cl)cc3)cc2OC[C@H]1C | 20% |
| Cc1ccccc1S(=O)(=O)NCC[C@H]1CC[C@H](NC(=O)Nc2cccc(Cl)c2)[C@H](CO)O1 | 6.17% [at 35 µM] |
| CCC(=O)N[C@@H]1CC[C@@H](CC(=O)NCc2ccccc2F)O[C@@H]1CO | -13% [at 8 µM] |
| CCC(=O)N[C@H]1CC[C@H](CC(=O)NCc2ccccc2F)O[C@H]1CO | -6.85% [at 0.5 µM] |
| CCC(=O)N[C@@H]1CC[C@H](CC(=O)NCc2ccccc2F)O[C@@H]1CO | -16.5% [at 8 µM] |
| N#C[C@H]1[C@H](c2ccc(C#Cc3ccccc3F)cc2)[C@@H](CO)N1C(=O)C1CCC1 | 26.9% |
